Experimental data taken from PubChem BioAssay (NCI).
Where “and” joins values, the source holds several entries; their conditions need not be identical. Equal entries are not always repeated. This is part of a sample that, as a whole, favours compounds with a hit. Of some 83,000 tested, about 20% had one in any assay.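 A percent growth of 40 corresponds to 60% growth inhibition; 0 means no net growth; -100 means all cells died. Active threshold: below 10.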 Calls of active or inactive are those of the source.

Tests used:
Experiment in all cases: NCI-60 one-dose screen, 48 h (100 = growth as untreated, 0 = no growth, -100 = all killed)
Settings in all cases: 10 µM unless noted
HCT-15 colon = tested on: HCT-15 colon
HT29 colon = tested on: HT29 colon
SNB-75 CNS = tested on: SNB-75 CNS
U251 CNS = tested on: U251 CNS
PC-3 prostate = tested on: PC-3 prostate
SK-MEL-5 melanoma = tested on: SK-MEL-5 melanoma
UACC-62 melanoma = tested on: UACC-62 melanoma
LOX IMVI melanoma = tested on: LOX IMVI melanoma
SK-MEL-28 melanoma = tested on: SK-MEL-28 melanoma
SK-MEL-2 melanoma = tested on: SK-MEL-2 melanoma
EKVX NSCLC = tested on: EKVX NSCLC
SN12C renal = tested on: SN12C renal
UO-31 renal = tested on: UO-31 renal
TK-10 renal = tested on: TK-10 renal
ACHN renal = tested on: ACHN renal
CAKI-1 renal = tested on: CAKI-1 renal
A498 renal = tested on: A498 renal
CCRF-CEM leukemia = tested on: CCRF-CEM leukemia
MOLT-4 leukemia = tested on: MOLT-4 leukemia
SNB-19 CNS = tested on: SNB-19 CNS

SMILES | growth (HCT-15 colon) | growth (HT29 colon) | growth (SNB-75 CNS) | growth (U251 CNS) | growth (PC-3 prostate) | growth (SK-MEL-5 melanoma) | growth (UACC-62 melanoma) | growth (LOX IMVI melanoma) | growth (SK-MEL-28 melanoma) | growth (SK-MEL-2 melanoma) | growth (EKVX NSCLC) | growth (SN12C renal) | growth (UO-31 renal) | growth (TK-10 renal) | growth (ACHN renal) | growth (CAKI-1 renal) | growth (A498 renal) | growth (CCRF-CEM leukemia) | growth (MOLT-4 leukemia) | growth (SNB-19 CNS)
O=C1/C(=C/C=C/c2ccco2)SC(=S)N1CC(=S)C1C=CS(=O)(=O)C1 (stereo not given) | 75.6% (inactive) | 109% (inactive) | 93.5% (inactive) | 88.7% (inactive) | 96.7% (inactive) | 86.8% (inactive) | 74.4% (inactive) | 66.7% (inactive) | 93.9% (inactive) | 88.1% (inactive) | 94% (inactive) | 81.2% (inactive) | 84.1% (inactive) | 126% (inactive) | 100% (inactive) | 107% (inactive) | 141% (inactive) | 45.9% (inactive) | 68.8% (inactive) | –
COc1ccc(NC(=O)Cn2c(/C=C/c3ccc([N+](=O)[O-])cc3)nc3ccccc3c2=O)cc1 | 73.7% (inactive) | 85.5% (inactive) | -32.7% (active) | 32.2% (inactive) | 89.7% (inactive) | 52.6% (inactive) | 73.2% (inactive) | 61.5% (inactive) | 80.8% (inactive) | 78.9% (inactive) | 74.4% (inactive) | 62.3% (inactive) | 22.9% (inactive) | 25.5% (inactive) | 51.9% (inactive) | 63.2% (inactive) | – | 103% (inactive) | 114% (inactive) | –
Cc1ccccc1Nc1nnc(-c2c[nH]c3ccccc23)o1 | 16.8% (inactive) | 2.95% (active) | 26% (inactive) | 11.8% (inactive) | 37.6% (inactive) | -17% (active) | 28.4% (inactive) | 29.1% (inactive) | – | -10.8% (active) | 20.1% (inactive) | 33.8% (inactive) | 33.8% (inactive) | 60.2% (inactive) | 39.5% (inactive) | 29.4% (inactive) | – | 10.5% (inactive) | 9.88% (active) | –
NS(=O)(=O)c1cccc(Nc2nc(SCC(=O)c3ccc(F)cc3)nc3ccccc23)c1 | 8.07% (active) | 18.3% (inactive) | 28.3% (inactive) | -12% (active) | 16.6% (inactive) | -29.1% (active) | -49.8% (active) | -44.6% (active) | 26.8% (inactive) | -47% (active) | 28% (inactive) | 15.8% (inactive) | 17.9% (inactive) | 44.6% (inactive) | 25.9% (inactive) | 21.9% (inactive) | 71.1% (inactive) | 1.38% (active) | 2.93% (active) | –
Cc1ccc(C(=O)Nc2cc(-n3cnc(F)c3)cc(C(F)(F)F)c2)cc1C#Cc1cnc2cccnn12 | 36.2% (inactive) | 35.4% (inactive) | 132% (inactive) | 83.7% (inactive) | 89.8% (inactive) | 38.3% (inactive) | 26% (inactive) | 22% (inactive) | 29.3% (inactive) | 40.7% (inactive) | 74.2% (inactive) | 45.6% (inactive) | 39.9% (inactive) | 83.2% (inactive) | 59.4% (inactive) | 63.1% (inactive) | 103% (inactive) | 29% (inactive) | 44.7% (inactive) | –
O=C(Cn1c(/C=C/c2ccc([N+](=O)[O-])cc2)nc2ccccc2c1=O)Nc1ccccc1 | 85.8% (inactive) | 45.8% (inactive) | 38.5% (inactive) | 69.4% (inactive) | 85.1% (inactive) | 82.6% (inactive) | 69.6% (inactive) | 58.4% (inactive) | 76.1% (inactive) | 74.7% (inactive) | 79.9% (inactive) | 61.6% (inactive) | 90.4% (inactive) | 95.3% (inactive) | 47.8% (inactive) | 57.3% (inactive) | 143% (inactive) | 101% (inactive) | 107% (inactive) | –
COc1cc(NC(=O)CSc2nnc(-c3ccc(-c4nc5ccc(Cl)cc5[nH]4)cc3)o2)cc(OC)c1OC | 25.6% (inactive) | 51.3% (inactive) | 36.8% (inactive) | 32.8% (inactive) | 52.3% (inactive) | 5.22% (active) | 28.4% (inactive) | 32.2% (inactive) | 49.1% (inactive) | 40.3% (inactive) | – | 46.6% (inactive) | 64% (inactive) | 93.9% (inactive) | 74.9% (inactive) | 68.3% (inactive) | 137% (inactive) | 15% (inactive) | – | –
COC(=O)c1cc(C(=O)CBr)n2c1ccc1c3ccccc3ccc12 | 39.3% (inactive) | 44.6% (inactive) | 90.2% (inactive) | 39.4% (inactive) | 53.1% (inactive) | 53.4% (inactive) | 51.2% (inactive) | 31.9% (inactive) | 92.3% (inactive) | 113% (inactive) | 60.1% (inactive) | 51.1% (inactive) | 24.3% (inactive) | 84.3% (inactive) | 17.4% (inactive) | 54% (inactive) | 101% (inactive) | 14% (inactive) | 6.44% (active) | –
COc1ccc(-c2nc3ccccc3n2CC(=O)N=Nc2c(O)[nH]c3ccc(Br)cc23)cc1 | 58.1% (inactive) | 45.4% (inactive) | 66.8% (inactive) | 105% (inactive) | 76.7% (inactive) | 67.4% (inactive) | 72.1% (inactive) | 74.4% (inactive) | 97.8% (inactive) | 85.4% (inactive) | 85% (inactive) | 97% (inactive) | 66.7% (inactive) | 94.8% (inactive) | 87.8% (inactive) | 74.9% (inactive) | 139% (inactive) | 67.2% (inactive) | 37.2% (inactive) | –
COc1cncc(-c2ccc3ncnc(N4CCc5ccc(Cl)cc54)c3c2)c1 | 11.9% (inactive) | 31.4% (inactive) | 24.3% (inactive) | 51% (inactive) | 6.75% (active) | -16.7% (active) | 16.3% (inactive) | 6.64% (active) | 48.6% (inactive) | 30.6% (inactive) | -29.3% (active) | 20.3% (inactive) | 1.93% (active) | 8.96% (active) | 10.5% (inactive) | 8.52% (active) | 33.2% (inactive) | -1.98% (active) | – | –
CC[C@]12C=CCN3CC[C@]4(C(=C(C(=O)OC)C1)Nc1cc(OC)c([C@@H]5[C@H]6O[C@H]6[C@@]6(CC)CC(C(=O)OC)=C7Nc8cc(OC)ccc8[C@@]78CCN5[C@@H]68)cc14)[C@@H]32 | 24.8% (inactive) | 58.9% (inactive) | 50% (inactive) | – | 18.7% (inactive) | 27.9% (inactive) | 42.9% (inactive) | 15.5% (inactive) | 82.5% (inactive) | 83.1% (inactive) | 51.7% (inactive) | 50% (inactive) | 69.5% (inactive) | 72.5% (inactive) | 44% (inactive) | 43.4% (inactive) | 141% (inactive) | 30.8% (inactive) | 18.4% (inactive) | –
COc1cc(C2CC(c3ccc(F)cc3)=Nc3c(N)nc(N)nc3N2)ccc1Oc1nc(Nc2ccc(F)cc2)nc(N(C)C)n1 (stereo not given) | 35.7% (inactive) | 22.1% (inactive) | 58.3% (inactive) | – | – | -94.3% (active) | 73.4% (inactive) | 38.5% (inactive) | 84.2% (inactive) | 19.2% (inactive) | 56.4% (inactive) | 79.7% (inactive) | 48% (inactive) | 88.7% (inactive) | 51.4% (inactive) | 40.5% (inactive) | 74% (inactive) | 44.2% (inactive) | 1.16% (active) | 65.1% (inactive)
O=C1C=CC(=CC=C2N(Cc3ccc4ccccc4c3)c3ccccc3N2Cc2ccc3ccccc3c2)C=C1 | 94.7% (inactive) and 95.3% (inactive) | 15.1% (inactive) and 13.2% (inactive) | 39.6% (inactive) and 26.9% (inactive) | 17.4% (inactive) and 17.6% (inactive) | 18.6% (inactive) and 16.6% (inactive) | -64.3% (active) and -51.3% (active) | 2.32% (active) and 11.9% (inactive) | 14.8% (inactive) and 19.6% (inactive) | 16.7% (inactive) and 20.5% (inactive) | -12.8% (active) and -12.7% (active) | 33.7% (inactive) and 32.9% (inactive) | 6.94% (active) and 13.3% (inactive) | 103% (inactive) and 98.5% (inactive) | 63.6% (inactive) and 74% (inactive) | 77.2% (inactive) and 78.6% (inactive) | 77.6% (inactive) and 70.8% (inactive) | 106% (inactive) and 109% (inactive) | 21.7% (inactive) and 10.9% (inactive) | 22.5% (inactive) and 17.6% (inactive) | –
O=C(NNC(=O)c1ccc(OCc2nc3ccc(Cl)cc3[nH]2)cc1)Nc1ccc(Cl)c(C(F)(F)F)c1 | 97.6% (inactive) | 68.2% (inactive) | 59.8% (inactive) | 30.7% (inactive) | – | 70.4% (inactive) | 61.4% (inactive) | 48.2% (inactive) | 52.8% (inactive) | 109% (inactive) | – | 64.9% (inactive) | 82.8% (inactive) | 116% (inactive) | 75.3% (inactive) | 81% (inactive) | – | 48.9% (inactive) | – | –
N#Cc1c(-c2ccc(F)cc2)nc(SCc2ccc(F)cc2)nc1N1CCNCC1 | -42.8% (active) | -79.1% (active) | 19.3% (inactive) | -95.5% (active) | 11.3% (inactive) | -67.4% (active) | -91.6% (active) | -100% (active) | -97.6% (active) | -73% (active) | – | -58.6% (active) | 8.26% (active) | -25% (active) | -79% (active) | -80.1% (active) | 96.5% (inactive) | 4.49% (active) | 7.79% (active) | –
Nc1ccc(-c2ccc3ncnc(N4CCc5cc(F)c(Cl)cc54)c3c2)cn1 | 24.8% (inactive) | 25.9% (inactive) | -4.49% (active) | – | – | 16.6% (inactive) | 15% (inactive) | 18.7% (inactive) | 41.4% (inactive) | 29% (inactive) | -29.2% (active) | 19.2% (inactive) | 3.05% (active) | -7.15% (active) | 8.96% (active) | 5.25% (active) | -13.2% (active) | 10.6% (inactive) | 1.81% (active) | 39.3% (inactive)
